# Reference: the supplement of paper PMC11006884
# About 6,500 targets were measured; listed, in parts, are those with a hit and a random draw of the rest. About 2% of all pairs of compound and target were hits. Unmarked numbers belong to inactive results.
# Compound: COC(=O)C#Cc1ccccc1 [methyl 3-phenylpropiolate]
# Test: log2 ratio of iodoacetamide-alkyne labeling of the cysteine site, DMSO over compound (competition); higher = stronger covalent engagement of the cysteine by the compound, active = 1 or more
# Details: 500 µM; treatment time 1 h; system: HEK293T cell lysate
# How it was run: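 Reporter intensities give each cysteine's log2 competition ratio as the mean of control channels over the mean of compound channels. The samples were HEK293T lysate (2 mg/mL) given vehicle or electrophile (500 µM, 1 h, ambient temperature), then iodoacetamide alkyne (1 h), followed by click coupling to sCIP-TMT reagents, pooling, trypsin digestion overnight at 37 °C, streptavidin enrichment, acid elution, Orbitrap Eclipse LC-MS/MS with FAIMS and FragPipe quantification. Duplicate channels and three replicates were run, and cysteines quantified in only one replicate were discarded.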
row,Target,log2 ratio of iodoacetamide-alkyne labeling
1,SPAG5 C1035 (UniProt Q96R06),0.251
2,IRF2BP1 C363 (UniProt Q8IU81),0.0738
3,UniProt Q69YQ0_C79,0.787
4,POM121 C461 (UniProt Q96HA1),0.43
5,UniProt Q8WZA9_C504,0.0403
6,ADO C258 (UniProt Q96SZ5),0.15
7,USP28 C142 (UniProt Q96RU2),1.47 (active)
8,ANKRD40 C358 (UniProt Q6AI12),1.2 (active)
9,VPS8 C1371 (UniProt Q8N3P4),0.234
10,DHX30 C461 (UniProt Q7L2E3),0.193
11,UniProt Q9BSH4_C112,-0.152
12,ANKRD40 C209 (UniProt Q6AI12),0.466
13,CCAR1 C579 (UniProt Q8IX12),0.0854
14,CCDC117 C81 (UniProt Q8IWD4),1.66 (active)
15,UniProt Q7Z2T5_C239,1.28 (active)
16,NAT14 C108 (UniProt Q8WUY8),1.05 (active)
17,ZFYVE16 C895 (UniProt Q7Z3T8),0.597
18,UniProt Q8IX01_C656,2.27 (active)

row,Target,log2 ratio of iodoacetamide-alkyne labeling
1,DIS3L2 C312 (UniProt Q8IYB7),0.226
2,UniProt Q8WU20_C415,0.241
3,WDFY1 C287 (UniProt Q8IWB7),0.127
4,AKAP1 C147 (UniProt Q92667),1.02 (active)
5,CAND1 C1153 (UniProt Q86VP6),0.443
6,NKAP C349 (UniProt Q8N5F7),0.496
7,UniProt Q8N1I0_C1723,1.34 (active)
8,GINS3 C188 (UniProt Q9BRX5),0.255
9,LUZP1 C969 (UniProt Q86V48),1.01 (active)
10,MYBBP1A C968 (UniProt Q9BQG0),0.274
11,CRBN C78 (UniProt Q96SW2),0.133
12,UniProt Q8WVB3_C244,0.59
13,UBR4 C1450 (UniProt Q5T4S7),0.138
14,SECISBP2 C719 (UniProt Q96T21),-0.258
15,LPP C468 (UniProt Q93052),0.118
16,KHSRP C296 (UniProt Q92945),0.00483
17,YOD1 C97 (UniProt Q5VVQ6),0.146
